Measured values as given in PubChem BioAssay (NCATS).
Several values for one entry are separate records, joined by “and”; a condition that tells them apart may be missing. Equal entries are not always repeated. Inconclusive results are not listed. Activity calls are given as the source filed them. Unless noted, calls come from the whole dose curve; as a rule, active = well fitted curve in the direction sought with a large enough effect; inconclusive = small, poorly fitted or top-dose-only effect, or another doubt; inactive = no such curve, though single readings can be large; an effect the other way counts as inactive or inconclusive.

Experiments:
[1] = target: Endonuclease 4 (Escherichia coli (strain K12)) (UniProt P0A6C1); assay: Counterscreen for APE1 Inhibitors: qHTS Validation Assay for Inhibitors of Endonuclease IV (AID 1708)
Outline: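 Cleavage of a quenched abasic-site DNA duplex (50 nM, 5'-TAMRA, 3'-BHQ-2) by 2 nM enzyme is followed as fluorescence increase. Compounds are preincubated with enzyme 15 min at room temperature before substrate addition.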

[2] = qHTS for differential inhibitors of proliferation of Plasmodium falciparum line 7G8 (AID 1815);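 note: potency is the fitted concentration of half-maximal effect; parasite growth measured after three days of incubation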
[3] = qHTS for differential inhibitors of proliferation of Plasmodium falciparum line GB4 (AID 1816); conditions: Potency: Plasmodium falciparum GB4 proliferation inhibition;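 note: potency is the fitted concentration of half-maximal effect; parasite growth measured after 72 h incubation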
[4] = qHTS for differential inhibitors of proliferation of Plasmodium falciparum line 3D7 (AID 1876); note: potency is the fitted concentration of half-maximal effect
[5] = qHTS for differential inhibitors of proliferation of Plasmodium falciparum line D10 (AID 1877);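 note: potency is the fitted concentration of half-maximal effect; parasites grown with compound for 72 h before DNA staining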
[6] = qHTS for differential inhibitors of proliferation of Plasmodium falciparum line Dd2 (AID 1882); conditions: Potency: Plasmodium falciparum Dd2 proliferation inhibition; note: potency is the fitted concentration of half-maximal effect; nearly all actives have a fitted effect of over 65% in size
Outline: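 SYBR Green I DNA fluorescence read-out, ex 485/em 535 nm. Signals were normalized to 0.29 uM artemisinin and DMSO wells, then corrected using vehicle-only plates flanking each stack. Parasite growth ran 72 h in erythrocytes before lysis.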

[7] = qHTS for differential inhibitors of proliferation of Plasmodium falciparum line W2 (AID 1883); conditions: Potency: Plasmodium falciparum W2 proliferation inhibition;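 note: potency is the fitted concentration of half-maximal effect; parasites grown with compound for 72 h before lysis and staining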
[8] = target: ATP-dependent DNA helicase Q1 (Homo sapiens) (UniProt P46063); assay: qHTS Validation Assay for Inhibitors of RecQ-Like Dna Helicase 1 (RECQ1) (AID 2353)
Outline: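 50 nM RECQ1T1 preincubated 15 min with compound in Tris pH 8.0 buffer with MgCl2, DTT, Tween-20 and 2.5 ug/ml poly(dI-dC); started with 200 nM TAMRA/BHQ-2 forked duplex and 2 mM ATP. Unwinding read as fluorescence (525/598 nm), two reads 2 h apart.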

[9] = Cytometric Cell-Based qHTS for Inhibitors of the mTORC1 Signaling Pathway in MEF (Tsc2-/-, p53-/-) Cells (AID 2660);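 note: percent of cells above a phospho-rpS6 to PI ratio cutoff in each well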
Outline: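 Tsc2-/-, p53-/- MEFs (empty vector) exposed to compound 24 h at 37 C, fixed, stained with Alexa-488 anti-phospho-rpS6 Ser235/236 and propidium iodide. Acumen laser scanning; phospho-S6/PI ratio thresholded against 7.5 nM rapamycin, reported as % positive cells.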

[10] = High Content Imaging Cell-Based qHTS for Inhibitors of the mTORC1 Signaling Pathway in MEF (Tsc2-/-, p53-/-) Cells (AID 2666); conditions: at 38.3 µM (top of the series);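 note: percent of cells scored positive for phospho-rpS6 Ser235/236 immunostaining by imaging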
Outline: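 Phospho-rpS6 (Ser235/236) immunofluorescence, normalized and scored as % positive cells using rapamycin and DMSO controls, was read in empty-vector Tsc2-/-, p53-/- MEFs after 24 h compound exposure at 37 C; propidium iodide counted cells.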

[11] = High Content Imaging Cell-Based qHTS for Inhibitors of the mTORC1 Signaling Pathway in MEF Cells (AID 2667);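 note: Tsc2-/- p53-/- MEFs stably re-expressing wild-type Tsc2 exposed 24 h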
Outline: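 WT MEFs (Tsc2-/-, p53-/- re-expressing Tsc2), in DMEM + 10% FBS, were treated with compound for 24 h at 37 C. Cells were then fixed and stained for phospho-rpS6 Ser235/236 with propidium iodide as cell count. Values are % positive cells, with thresholds set against rapamycin-treated cells.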

[12] = Cytometry Cell-Based qHTS for Inhibitors of the mTORC1 Signaling Pathway in MEF cells (AID 2668);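 note: Tsc2-/- p53-/- mouse embryonic fibroblasts stably re-expressing wild-type Tsc2; percent cells positive for phospho-rpS6 Ser235/236 relative to propidium iodide stain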
Outline: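 Tsc2-/-, p53-/- MEFs re-expressing WT Tsc2; cpd 24 hrs, 37 degree Celsius; PFA fix, Alexa-488 p-rpS6 (Ser235/236) Ab 2 hrs RT, PI counterstain; Acumen 488nm scan; p-S6/PI ratio → % positive cells; PI count = viability.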

[13] = Validation screen for small molecules that induce DNA re-replication in MCF 10A normal breast cells (AID 463097); note: potency is the fitted concentration of half-maximal effect; nearly all actives have a fitted effect of over 60% in size
Outline: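 Image-based qHTS: normal breast cells are incubated with compound for 48 hr, stained with Hoechst, and scanned for total nuclear fluorescence. Compounds raising the fraction of nuclei with elevated DNA content count as re-replication inducers.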

[14] = target: Ubiquitin carboxyl-terminal hydrolase 2 (Homo sapiens) (UniProt O75604); assay: qHTS Validation Assay for Inhibitors of Ubiquitin-specific Protease USP2a Using CHOP2 as the Reporter (AID 463106)
Outline: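 USP2 core (10 nM final) was preincubated with compound 30 min at RT in pH 8.0 Tris/CaCl2/beta-ME/CHAPS buffer. Ub-CHOP2 and reporter substrate (25 nM final each) were then added, with fluorescence (Ex 485/Em 531) read after 60 min. Data were normalized to NEM full inhibition and fitted to concentration-response curves.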

[15] = target: DNA polymerase III PolC-type (Bacillus subtilis (strain 168)) (UniProt P13267); assay: qHTS Validation Assay for the Inhibitors of DNA Replication in Gram-Positive Bacteria (AID 485295);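 note: reconstituted holoenzyme with PolC plus beta clamp SSB and primase; PicoGreen fluorescence of double-stranded DNA made on primed circular M13 template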
Outline: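 First, compound is mixed with the reconstituted replication complex and held at room temperature. Next, circular single-stranded M13Gori with nucleotides starts synthesis. Finally, PicoGreen in EDTA halts the reaction and stains double-stranded product for fluorescence reading.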

[16] = target: Tumor susceptibility gene 101 protein (Homo sapiens) (UniProt Q99816); assay: qHTS Validation Assay for Iinhibitors of HIV-1 Budding by Blocking the Interaction of PTAP/TSG101 (AID 485342; calls by dose curve)
Outline: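 Binding of a FITC-tagged PTAP-motif peptide (50 nM) to the Tsg101 binding domain (10 uM) is monitored by fluorescence polarization. Compounds are pin-delivered before peptide addition, and incubation runs 20 min at room temperature.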

[17] = target: Beta-2 adrenergic receptor (Homo sapiens) (UniProt P07550); assay: qHTS validation assay of beta-arrestin-biased ligands of beta2-adrenergic receptor (AID 485366)
Outline: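 Tango cells expressing recombinant beta2-AR and beta-arrestin with tTA-driven luciferase, in DMEM with 1% FBS. Compounds were titrated up to 46 microM for 18 hr at 37 degrees C. Luminescence was read 15 min after substrate; curves were fitted and class-assigned.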

[18] = target: Thioredoxin reductase 1, cytoplasmic (Rattus norvegicus) (UniProt O89049); assay: qHTS Assay for Inhibitors of Mammalian Selenoprotein Thioredoxin Reductase 1 (TrxR1) (AID 488773); conditions: Potency: inhibition;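 note: drop in NADPH fluorescence over an 8 min run after selenite addition; nearly all actives have a fitted effect of over 40% in size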
Outline: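 Steps: enzyme (90 nM) plus NADPH (400 uM final), 5 min at ~22 deg C; compound added, 15 min; selenite (400 uM final) added; fluorescence followed for 8 min. Concentration-response curves derived from the normalized delta values.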

[19] = target: M-phase phosphoprotein 8 (Homo sapiens) (UniProt Q99549); assay: qHTS Validation Assay for Inhibitors for MPP8 Chromodomain Interactions with Methylated Histone Tails (AID 488949); note: potency is the fitted concentration of half-maximal effect; nearly all actives have a fitted effect of over 55% in size
Outline: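 50 nM MPP8 + 50 nM b-H3K9me3 peptide, PBS pH 7.4/0.01% Tween-20, 30 min RT; + cpd 30 min RT; + AlphaScreen donor/Ni-chelate acceptor beads 10 ug/mL final, 30 min dark; luminescence read.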

[20] = target: Chromobox protein homolog 1 (Homo sapiens) (UniProt P83916); assay: qHTS Validation Assay for Inhibitors of HP1-beta Chromodomain Interactions with Methylated Histone Tails (AID 488953); note: potency is the fitted concentration of half-maximal effect; nearly all actives have a fitted effect of over 50% in size
Outline: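 HP1-beta (50 nM) was preincubated 30 min at room temperature with biotinylated H3(1-18)K9me3 peptide (50 nM) in PBS pH 7.4, 0.01% Tween-20, then with compounds 30 min. AlphaScreen signal was read after streptavidin donor/nickel chelate acceptor beads (10 ug/mL final).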

[21] = target: Transient receptor potential cation channel subfamily V member 1 (Homo sapiens) (UniProt Q8NER1); assay: HTS Assay for Compounds that Act as Enhancers of the Vanilloid Receptor 1 (AID 488979)
Outline: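 TRPV1 cells loaded with Fluo-8 calcium dye; compound added and Ca2+ signal (ex 480/em 520 nm) followed 3 min, then capsaicin at EC20 added and read 2 more min to detect enhancement.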

[22] = target: Thyrotropin receptor (Homo sapiens) (UniProt P16473); assay: qHTS Assay for Antagonists of the Thyroid Stimulating Hormone Receptor (AID 488980)
Outline: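 Readout is cAMP by HTRF competition between cellular cAMP and cAMP-d2 for a cryptate-labelled antibody. Antagonism was assessed in TSHR-transfected HEK293 cells stimulated with 4 nM TSH (EC80, final) in the presence of RO 20-1724.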

Measured: Potency

M-phase phosphoprotein 8 (Homo sapiens), sequence (Q99549 whole entry, looked up): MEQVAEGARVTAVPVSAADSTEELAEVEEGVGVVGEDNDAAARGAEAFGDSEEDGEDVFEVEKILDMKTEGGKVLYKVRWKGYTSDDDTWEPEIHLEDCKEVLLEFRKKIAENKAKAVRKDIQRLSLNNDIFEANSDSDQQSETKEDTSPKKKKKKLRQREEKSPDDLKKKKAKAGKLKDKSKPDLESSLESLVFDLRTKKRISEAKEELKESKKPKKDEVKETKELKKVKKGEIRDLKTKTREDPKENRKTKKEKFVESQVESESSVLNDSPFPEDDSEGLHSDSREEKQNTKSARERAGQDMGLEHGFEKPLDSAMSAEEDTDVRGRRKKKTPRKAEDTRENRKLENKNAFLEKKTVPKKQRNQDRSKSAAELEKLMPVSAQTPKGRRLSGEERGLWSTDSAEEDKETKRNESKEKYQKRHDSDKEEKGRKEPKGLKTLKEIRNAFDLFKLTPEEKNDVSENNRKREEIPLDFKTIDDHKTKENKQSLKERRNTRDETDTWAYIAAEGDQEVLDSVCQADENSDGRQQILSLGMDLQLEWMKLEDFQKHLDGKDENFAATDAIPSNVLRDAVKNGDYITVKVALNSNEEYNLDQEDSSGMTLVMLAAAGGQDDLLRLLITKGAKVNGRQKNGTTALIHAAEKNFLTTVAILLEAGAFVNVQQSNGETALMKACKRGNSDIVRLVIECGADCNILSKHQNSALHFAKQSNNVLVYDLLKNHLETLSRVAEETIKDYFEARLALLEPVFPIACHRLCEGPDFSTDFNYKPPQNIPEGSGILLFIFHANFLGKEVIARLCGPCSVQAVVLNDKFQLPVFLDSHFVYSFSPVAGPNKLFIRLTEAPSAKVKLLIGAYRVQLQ
Chromobox protein homolog 1 (Homo sapiens), sequence (P83916 whole entry, looked up): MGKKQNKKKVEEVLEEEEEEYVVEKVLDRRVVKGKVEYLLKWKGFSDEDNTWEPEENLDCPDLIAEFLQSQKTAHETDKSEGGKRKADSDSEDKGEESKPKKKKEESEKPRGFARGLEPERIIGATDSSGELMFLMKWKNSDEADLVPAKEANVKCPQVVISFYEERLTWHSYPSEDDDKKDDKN
Thioredoxin reductase 1, cytoplasmic (Rattus norvegicus), sequence (O89049 whole entry, looked up): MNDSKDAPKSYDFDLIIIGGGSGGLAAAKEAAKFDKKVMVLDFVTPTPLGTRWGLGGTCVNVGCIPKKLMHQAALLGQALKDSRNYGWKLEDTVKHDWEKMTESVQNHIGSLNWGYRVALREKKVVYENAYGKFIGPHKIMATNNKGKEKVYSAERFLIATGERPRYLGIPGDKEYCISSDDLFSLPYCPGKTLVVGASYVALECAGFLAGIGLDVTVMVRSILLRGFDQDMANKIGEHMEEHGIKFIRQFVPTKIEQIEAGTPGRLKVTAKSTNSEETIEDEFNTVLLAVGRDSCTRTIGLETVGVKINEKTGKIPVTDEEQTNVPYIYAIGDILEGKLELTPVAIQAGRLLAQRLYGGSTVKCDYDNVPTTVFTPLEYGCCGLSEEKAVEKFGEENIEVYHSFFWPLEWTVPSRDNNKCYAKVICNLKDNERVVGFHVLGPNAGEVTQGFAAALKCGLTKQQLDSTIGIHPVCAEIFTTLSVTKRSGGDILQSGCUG
Ubiquitin carboxyl-terminal hydrolase 2 (Homo sapiens), sequence (O75604 whole entry, looked up): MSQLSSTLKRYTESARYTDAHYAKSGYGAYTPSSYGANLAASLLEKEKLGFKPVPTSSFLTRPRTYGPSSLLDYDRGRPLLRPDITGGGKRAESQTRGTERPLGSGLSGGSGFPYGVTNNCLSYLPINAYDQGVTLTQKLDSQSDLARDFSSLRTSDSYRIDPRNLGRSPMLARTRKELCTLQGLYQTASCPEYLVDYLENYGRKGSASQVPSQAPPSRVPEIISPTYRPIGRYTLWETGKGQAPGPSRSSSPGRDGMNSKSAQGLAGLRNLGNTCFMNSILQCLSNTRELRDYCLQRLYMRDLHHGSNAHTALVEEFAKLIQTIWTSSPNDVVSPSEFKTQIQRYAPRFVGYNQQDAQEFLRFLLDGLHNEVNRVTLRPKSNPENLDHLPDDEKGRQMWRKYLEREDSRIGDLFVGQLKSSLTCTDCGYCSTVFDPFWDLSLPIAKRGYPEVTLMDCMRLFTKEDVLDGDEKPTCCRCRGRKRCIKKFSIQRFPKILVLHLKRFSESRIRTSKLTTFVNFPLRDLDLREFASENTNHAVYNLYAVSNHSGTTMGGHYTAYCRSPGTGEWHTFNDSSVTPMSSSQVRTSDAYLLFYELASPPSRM
Thyrotropin receptor (Homo sapiens), sequence (P16473 whole entry, looked up): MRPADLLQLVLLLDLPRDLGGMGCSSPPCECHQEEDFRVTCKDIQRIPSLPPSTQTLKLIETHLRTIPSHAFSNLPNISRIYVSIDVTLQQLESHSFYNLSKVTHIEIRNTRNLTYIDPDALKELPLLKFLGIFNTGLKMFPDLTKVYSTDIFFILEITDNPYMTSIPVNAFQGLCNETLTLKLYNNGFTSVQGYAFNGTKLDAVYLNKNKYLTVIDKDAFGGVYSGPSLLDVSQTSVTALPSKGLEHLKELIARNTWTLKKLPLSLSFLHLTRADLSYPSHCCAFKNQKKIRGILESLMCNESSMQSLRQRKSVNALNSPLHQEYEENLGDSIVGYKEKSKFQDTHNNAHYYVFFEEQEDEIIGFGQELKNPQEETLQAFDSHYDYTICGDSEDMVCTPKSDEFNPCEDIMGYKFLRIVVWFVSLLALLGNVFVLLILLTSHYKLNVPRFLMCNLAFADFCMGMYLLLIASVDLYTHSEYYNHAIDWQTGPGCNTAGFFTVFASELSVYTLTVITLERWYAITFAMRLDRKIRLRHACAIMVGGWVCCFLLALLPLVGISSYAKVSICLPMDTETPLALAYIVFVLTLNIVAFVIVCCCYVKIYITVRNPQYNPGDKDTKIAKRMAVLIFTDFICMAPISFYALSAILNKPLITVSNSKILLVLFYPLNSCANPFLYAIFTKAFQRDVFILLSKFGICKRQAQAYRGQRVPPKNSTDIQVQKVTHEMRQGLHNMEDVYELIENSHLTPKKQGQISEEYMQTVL
DNA polymerase III PolC-type (Bacillus subtilis (strain 168)), sequence (P13267 whole entry, looked up): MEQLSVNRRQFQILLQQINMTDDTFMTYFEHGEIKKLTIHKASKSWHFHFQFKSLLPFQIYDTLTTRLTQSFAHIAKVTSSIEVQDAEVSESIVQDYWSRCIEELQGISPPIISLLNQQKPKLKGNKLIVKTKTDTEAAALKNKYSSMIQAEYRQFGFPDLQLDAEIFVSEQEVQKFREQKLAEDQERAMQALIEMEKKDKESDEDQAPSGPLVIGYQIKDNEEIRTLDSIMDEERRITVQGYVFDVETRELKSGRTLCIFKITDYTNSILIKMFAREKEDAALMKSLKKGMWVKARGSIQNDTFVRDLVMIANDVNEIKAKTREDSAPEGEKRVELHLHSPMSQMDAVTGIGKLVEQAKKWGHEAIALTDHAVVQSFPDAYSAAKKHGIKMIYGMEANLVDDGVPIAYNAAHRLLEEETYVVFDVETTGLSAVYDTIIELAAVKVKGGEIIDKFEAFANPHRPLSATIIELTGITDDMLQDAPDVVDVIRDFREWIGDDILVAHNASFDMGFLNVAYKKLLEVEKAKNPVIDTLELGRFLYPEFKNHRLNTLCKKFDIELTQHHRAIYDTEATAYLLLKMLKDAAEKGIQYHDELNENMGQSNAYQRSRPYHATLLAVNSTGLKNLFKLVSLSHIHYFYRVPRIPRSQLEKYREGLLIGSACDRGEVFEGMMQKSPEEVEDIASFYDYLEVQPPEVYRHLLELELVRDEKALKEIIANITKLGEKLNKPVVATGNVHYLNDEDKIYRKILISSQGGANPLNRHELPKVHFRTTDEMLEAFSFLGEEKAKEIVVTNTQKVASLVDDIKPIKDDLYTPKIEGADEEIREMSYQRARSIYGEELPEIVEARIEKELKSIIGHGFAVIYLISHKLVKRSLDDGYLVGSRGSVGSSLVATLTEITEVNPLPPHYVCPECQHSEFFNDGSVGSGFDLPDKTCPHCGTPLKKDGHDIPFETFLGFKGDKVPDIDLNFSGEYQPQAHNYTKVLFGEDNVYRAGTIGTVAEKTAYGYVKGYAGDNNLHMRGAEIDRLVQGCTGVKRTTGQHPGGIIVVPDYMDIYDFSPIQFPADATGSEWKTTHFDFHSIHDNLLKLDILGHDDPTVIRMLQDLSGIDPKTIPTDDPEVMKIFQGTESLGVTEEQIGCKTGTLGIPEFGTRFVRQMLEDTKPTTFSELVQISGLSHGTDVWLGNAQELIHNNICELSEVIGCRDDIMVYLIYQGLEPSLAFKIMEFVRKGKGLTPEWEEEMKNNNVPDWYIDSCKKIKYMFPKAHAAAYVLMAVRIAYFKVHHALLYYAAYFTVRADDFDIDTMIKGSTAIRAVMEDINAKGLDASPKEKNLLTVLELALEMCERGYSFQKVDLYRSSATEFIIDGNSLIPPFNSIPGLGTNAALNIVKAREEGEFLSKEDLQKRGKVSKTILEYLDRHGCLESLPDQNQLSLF
Tumor susceptibility gene 101 protein (Homo sapiens), sequence (Q99816 whole entry, looked up, the tested form may be a part): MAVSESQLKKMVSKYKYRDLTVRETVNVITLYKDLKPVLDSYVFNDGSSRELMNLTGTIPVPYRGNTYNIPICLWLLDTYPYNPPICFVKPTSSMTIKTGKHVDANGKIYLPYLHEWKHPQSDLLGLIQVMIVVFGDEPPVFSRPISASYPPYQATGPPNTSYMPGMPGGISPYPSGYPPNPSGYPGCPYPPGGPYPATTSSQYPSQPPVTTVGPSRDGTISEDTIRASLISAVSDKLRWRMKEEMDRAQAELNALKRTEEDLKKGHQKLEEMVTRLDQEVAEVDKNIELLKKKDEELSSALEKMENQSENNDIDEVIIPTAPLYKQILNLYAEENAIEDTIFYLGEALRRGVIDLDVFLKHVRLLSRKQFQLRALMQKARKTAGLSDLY

N#C/C(=C\c1ccc(O)c(O)c1)C(=O)Nc1ccccc1
active: [2] 8.91 µM | [3] 14.1 µM | [4] 12.6 µM | [5] 10 µM | [6] 12.6 µM | [7] 7.94 µM | [13] 12.6 µM | [19] 12.6 µM and 10.6 µM | [20] 12.6 µM
inactive: all other assays above
